Consider 88 compounds from PubChem BioAssay AID463173 (ICCB-Longwood Screening Facility, Harvard Medical School, 2010).

The campaign covered roughly 52,000 compounds. About 4,300 (8.3%) were called active. The list comes from a sample in which actives are over-represented; it also holds similar structures and randomly drawn compounds. A number with no mark means an inactive call. No stated cut-off is given here; in the data, active means survival mostly below about 52% (no sharp cut-off); inactive means mostly above about 56%.

The test relates to DeltatarO mutant. Description: growth inhibition of S. aureus wild type versus tarO mutant, primary screen, teichoic acid synthesis inhibitors, RN4220, OD600 (AID 463173). The note with it: OD600, 18 h, hits give low values, screened at 18.75 µg/mL (by protocol).
In the case of `CCNC(=O)c1cnc2sc(N3CCCCCC3)nn2c1=O`, the survival was 81%.
Next, `O=C1c2[nH]nc(-c3ccccc3O)c2C(c2cccc(Cl)c2)N1Cc1cccnc1` (stereo not drawn): 65%.
Next, `COC(=O)c1cnc(N2CCN(c3ccc(F)cc3)CC2)c2ccccc12`: 80%; `COc1ccc(-c2cnc(NCc3ccc(C)cc3)n2C)cc1`: 121%.
As for `CC1CCCC(C)N1C(=O)CN1CCC(N2CCCCC2)CC1` (stereo not drawn), the survival is 94%.
For `Cc1cccc(-c2nc3ccccc3n2Cc2ccccc2)c1`, the survival is 0% (active).
Next, `Nc1c(C(=O)Nc2ccc(C(F)(F)F)cc2)sc2nc(-c3cccs3)ccc12`: 70%; `Cc1cc(C)c2oc(-c3cccc(NC(=O)c4cccc(F)c4)c3C)nc2c1`: 72%; `CCCSc1ncc(Cl)c(C(=O)Nc2sc3c(c2C(=O)NCCOC)CCCC3)n1`: 92%.
For the compound `CCc1ccc(-c2cc(C)no2)cc1S(=O)(=O)N1CCN(c2cccc(Cl)c2)CC1`, the survival is 89%.
`O=C(O)c1cccc(NC2SC(=O)N(c3ccccc3)C2=O)c1` (stereo not drawn): the survival is 107%.
`COc1ccc(OCCn2cc(C(=O)c3ccco3)c3ccccc32)cc1`: the survival is 56%.
As to `COc1ccccc1N1CCN(c2ncnc3c2cnn3-c2cc(Cl)ccc2C)CC1`, the survival was 124%.
The figure for `COc1ccc(Cl)cc1NC(=O)Cn1ncc2c3ccccc3n(Cc3ccccc3)c2c1=O` is 125%.
Turning to `COC(=O)c1c(NC(=O)COc2cc(C)ccc2C(C)C)sc2c1CCC(C)C2` (stereo not drawn), the survival is 61%.
The figure for `COc1ccccc1C(=O)Nc1ccc(OCc2cc(=O)n3ccc(C)cc3n2)cc1` is 89%; for `O=C(NCCc1ccc(Cl)cc1)c1ccc2c(c1)N(Cc1ccccc1)C(=O)CS2` it is 25% (active); for `CCOC(=O)COc1ccccc1C1C(C(=O)OC)=C(C)NC2=C1C(=O)c1ccccc12` (stereo not drawn) it is 39% (active).
Next, `CC(C)COC(=O)Nc1ccc2c(c1)OCO2`: 62%.
Next, `CCc1ccc(Nc2nc3ccccc3nc2NS(=O)(=O)c2ccccc2)cc1`: 28% (active); `CCOc1ccc2nc(N3CCCC(C(=O)NCc4ccc(C)cc4)C3)sc2c1` (stereo not drawn): 71%; `CC(C)Cc1nn2cc(-c3cccc(Br)c3)nc2s1`: 112%.
Take `COc1ccc(CNC(=O)C2(c3cccs3)CCOCC2)cc1`: the survival was 72%.
Next, `COc1ccc(OC)c(NC(=O)CSC2=Nc3ccccc3C3=NC(CC(=O)NCc4ccc5c(c4)OCO5)C(=O)N23)c1` (stereo not drawn): 80%.
Next, `COc1ccc(S(=O)(=O)c2cnc3cc(OC)c(OC)cc3c2N2CCCC(C)C2)cc1` (stereo not drawn): 116%.
The figure for `Cc1ccc(Cn2c(SCc3ccc(C(=O)N4CCCCCC4)cc3)nc3ccncc32)cc1` is 71%; for `CCCOc1ccc(C(=O)NCC(c2ccc(OC)cc2)N2CCCCC2)cc1` (stereo not drawn) it is 84%.
For the compound `Cc1nn(-c2ccccc2)c(-n2cccc2)c1C(=O)NCCCN1CCN(c2ccccc2F)CC1`, the survival was 63%.
For `CSc1cccc(-c2nnc(NC(=O)c3ccc4c(c3)OCCO4)o2)c1`, the survival is 72%.
The figure for `COc1ccccc1C(=O)Oc1c(Sc2ccccc2)c(C)nn1C(C)(C)C` is 87%.
For `COc1cccc(CN(CCO)Cc2ccccc2)c1OC`, the survival is 91%.
The figure for `Cn1c(O)c(N=NC(=O)c2ccccc2)c2ccccc21` is 105%; for `COc1ccc(OC)c(NC(=O)c2cc3cccc(OC)c3oc2=O)c1` it is 77%.
Next, `COc1ccc(Nc2ncnc3scc(-c4ccc(F)cc4)c23)cc1`: 92%.
The figure for `CN(c1ccc(O)cc1)c1nc(-c2cccs2)cs1` is 1% (active); for `CN1C(=O)CC(=O)N(C)c2cc(S(=O)(=O)N(C)Cc3ccccc3)ccc21` it is 3% (active).
Consider `CC(C)CCNC(=O)CCC(=O)N1Cc2ccccc2Oc2ncccc21`, for which the survival was 55%.
Next, `COc1ccc(C(=O)Nc2nnc(SCc3cc(=O)n4cccc(C)c4n3)s2)cc1`: 72%.
Next, `O=C(Nc1cccc(Cl)c1Cl)c1cc(S(=O)(=O)N2CCCCC2)ccc1F`: 72%.
On to `O=C1/C(=C\c2cccnc2)SC(=S)N1C1CCS(=O)(=O)C1` (stereo not drawn), for which the survival was 93%.
The figure for `c1cn(CCCNc2ncnc3sc4c(c23)CCCCC4)cn1` is 65%; for `CCc1ccccc1NC(=O)Cn1c(=O)n(Cc2ccc(OC)cc2)c(=O)c2oc3ccccc3c21` it is 70%; for `O=C(NC1CCCCC1)c1c[nH]c2ccc(S(=O)(=O)Nc3ccccc3F)cc2c1=O` it is 83%.
The figure for `C=Cc1ccc(Cn2c(=O)cc(C)c3c(C)nn(-c4ccccc4)c32)cc1` is 17% (active); for `CC(=O)c1ccc(NC(=O)c2nc(-c3ccccc3)n(-c3ccccc3)n2)cc1` it is 87%; for `Cc1ccc(Cc2nc3ccccc3nc2SCC(=O)Nc2cccc(C(F)(F)F)c2)cc1` it is 67%.
Next, `CN1CCN(C(=O)C2CCCCC2C(=O)O)CC1` (stereo not drawn): 78%.
`COc1ccc2nc(NC(=O)c3nc(S(=O)(=O)Cc4ccccc4)ncc3Cl)sc2c1`: the survival was 77%.
Next, `CCCC(=O)N1CCCC(c2nc3c(nnn3Cc3ccccc3)c(=O)[nH]2)C1` (stereo not drawn): 102%.
The figure for `CCCCC(=O)Nc1cc(-c2nc3cccnc3s2)ccc1C` is 35% (active); for `COc1ccc(C2=C(N3CCN(c4cc(Cl)ccc4C)CC3)c3ccccc3C2=O)cc1` it is 95%; for `CC(=O)Nc1ccc2nc(NC(=O)c3cc4ccccc4o3)sc2c1` it is 102%.
`O=C(NCc1ccccc1F)C(=O)NCC(c1ccco1)S(=O)(=O)c1cccs1` (stereo not drawn): the survival was 25% (active).
Next, `Cc1ccc(NC(=O)C2CCN(c3nn4c(=O)cc(C)nc4s3)CC2)cc1`: 104%; `CCCCCS(=O)(=O)c1oc(-c2cccs2)nc1S(=O)(=O)c1ccc(C)cc1`: 3% (active); `O=C(COc1ccccc1)NCCc1csc(-c2cccc(F)c2)n1`: 78%.
The figure for `COc1ccc(Cl)cc1NCc1nnc2n1CCCCC2` is 8% (active); for `CCOC(=O)c1ccccc1NC(=O)N(Cc1ccc(C)cc1)Cc1cccn1-c1nnc(N2CCCC2=O)s1` it is 118%.
The figure for `CCCCN(Cc1ccco1)C(=O)c1cc2c(s1)-c1c(C)cccc1OC2` is -2% (active); for `O=C(CC(c1cccs1)N1Cc2ccccc2C1=O)Nc1ccccc1F` (stereo not drawn) it is 78%.
On to `Cc1ccc2nc(-c3cccc(NC(=O)c4cccc5c(Cl)cccc45)c3)oc2c1`, for which the survival is 110%.
As to `COc1ccc(C(=O)Nc2nnc(S(=O)(=O)N3CCOCC3)s2)cc1`, the survival is 99%.
The figure for `CC1CCN(S(=O)(=O)c2ccc3c(c2)oc(=O)n3CC(=O)N2CCCCC2)CC1` is 66%; for `CCOC(=O)c1ccc(CN(Cc2ccccc2C)S(=O)(=O)c2ccc(F)c(C(=O)Nc3cccc(OC)c3)c2)cc1` it is 75%.
As to `CCc1ccc2oc(C(=O)NCc3ccccc3)cc(=O)c2c1`, the survival was 66%.
The figure for `CS(=O)(=O)n1c(=O)sc2ccccc21` is 99%; for `Cc1ccc2nc(-c3ccc(Cl)c(NC(=O)c4ccc(Br)o4)c3)oc2c1` it is 48%; for `COc1cccc(CNS(=O)(=O)c2cc(Br)cc3c2N(C(C)=O)C(C)C3)c1` (stereo not drawn) it is 128%.
Next, `O=C(c1ccc2c(c1)N(Cc1cccc(Cl)c1)C(=O)c1ccccc1S2(=O)=O)N1CCCC1`: 115%; `Cc1cc(C)cc(NC2=C(c3ccccc3)C(=O)c3ccccc32)c1`: 39% (active).
The figure for `Cc1ccc2nc(N(Cc3cccnc3)C(=O)CCS(=O)(=O)c3ccccc3)sc2c1` is 67%; for `COc1cccc(C(=O)Oc2c(Sc3ccc(C)cc3)c(C)nn2C(C)(C)C)c1OC` it is 21% (active).
Turning to `CCN(CC)CC(=O)N1CCCC1=O`, the survival was 100%.
The figure for `CCCCc1cc(O)c(CCCC)c(O)c1` is 12% (active); for `CCN(c1ccc(C)cc1C)S(=O)(=O)c1nnc(NC(=O)CC(C)C)s1` it is 75%; for `O=C(CCn1cnnn1)Nc1cc(C(F)(F)F)cc(C(F)(F)F)c1` it is 69% (active).
Next, `COc1ccc(Nc2cc(C)c3cc(NC(=O)COc4cccc(C)c4)ccc3n2)cc1`: 102%; `CC(=O)Nc1nonc1-c1nnc(SCC(=O)Nc2c(C)cccc2C)n1-c1ccccc1`: 56%.
The figure for `CCOc1ccc2nc(Cl)c(C3CC(c4ccc(C)cc4)=NN3C(=O)CCC(=O)O)cc2c1` (stereo not drawn) is 50%.
On to `COc1ccc(COC(=O)C2=C(C)NC3(O)c4ccccc4C(=O)C23O)cc1` (stereo not drawn), for which the survival is 90%.
Next, `CCc1ccccc1NC(=O)Cn1cc(C(=O)c2ccncc2)c(=O)c2cc(C)ccc21`: 83%; `CCc1ccc(CNCc2c(C(=O)O)n(Cc3cccc(F)c3)c3cc(OC)ccc23)cc1`: 79%; `O=C1CC(C(=O)NCc2ccco2)C2(CCCCC2)O1` (stereo not drawn): 85%.
For `CCN(Cc1ccccc1)C(=O)c1cc2c(=O)[nH]c3ccc(C)cc3c2s1`, the survival was 49%.
Next, `O=C(Nc1cccc(-c2nc3ccccc3o2)c1)C(F)(F)F`: 61%.
`COc1ccc(N2CCN(C(=O)CNS(=O)(=O)c3ccc(Br)s3)CC2)cc1`: the survival was 32% (active).
The figure for `CCN1CCN(c2ncc3c(n2)CCN(Cc2cc(F)cc(F)c2)C3)CC1` is 90%.
Next, `O=C(CSc1nnc2ccc3ccccc3n12)Nc1ccccc1Cl`: 76%.
